Results published in ChEMBL document CHEMBL3988442, “University of Dundee, Small-Polar-MMV Screening Library” (2021).
Among all 48,000 compounds or so, about 13,000 (27%) showed an effect of 50% or more. This is one part of the list.

test system: Wolbachia pipientis; assay: Anti-Wolbachia Cell-Based Screen; type: functional; set-up: scale not given: in the data most compounds retested in dose-response had high values; details: 5 µM

| SMILES | Percent Effect |
| --- | --- |
| CN(CC(=O)N1CCN(c2ccccc2F)CC1)c1cnccn1 | 4.093% |
| COCCNC(=O)C1CN(Cc2ccsc2)Cc2ccnn2C1 (configuration not stated) | 3.328% |
| CCC1CCCCN1S(=O)(=O)c1c(N)noc1C (configuration not stated) | 0.4068% |
| COCCN(Cc1sccc1C)Cc1nccn1CCOC | 4.16% |
| COc1ccc(CCN2CCOC(Cn3nc(C)nc3C)C2)cc1 (configuration not stated) | 6.569% |
| CCN(Cc1ccccn1)Cc1cc(Cl)ccc1OC | -5.315% |
| O=C(c1cccnc1-n1cncn1)N1CCN(C2CCCC2)CC1 | 9.271% |
| CC(CC(=O)NS(C)(=O)=O)C1CCCCC1 (configuration not stated) | 81.01% |
| CCn1ccnc1CNCC(c1ccc(C)s1)N1CCOCC1 (configuration not stated) | 53.4% |
| CC(C)N(C)Cc1noc2c1CN(C(=O)c1ccsc1)CC2 | 5.959% |
| COc1ccc(-c2nc(CNC3CCc4nc(C)nn4C3)no2)cc1 (configuration not stated) | 131.6% |
| O=C(C1CC1)N1CCN(C(=O)C2CC(=O)N(c3ccccc3Br)C2)CC1 (configuration not stated) | 9.914% |
| CCc1nc2n(n1)CC(NCCc1cccs1)CC2 (configuration not stated) | -19.61% |
| O=C(C1=CCCC1)N1CCC[C@]2(C[C@@H](OCc3ccncc3)CO2)C1.O=C(O)C(F)(F)F | -18.3% |
| CC(C)N(C)Cc1cn2c(n1)CN(C(=O)Cc1ccsc1)CC2.O=C(O)C(F)(F)F | -0.9088% |
| CCc1c(O)nc(SCC(=O)Nc2ccccc2)n(C(C)CC)c1=O (configuration not stated) | -0.04082% |
| CN(C)C(=O)C1CCCN1CCCNC(=O)c1ccccc1F (configuration not stated) | 12.21% |
| CC(C)NC(=O)N1CCCn2cnc(CO)c2C1.O=C(O)C(F)(F)F | 89.15% |
| COCC(=O)N1CCC(c2nc3ccc(N4CCCC4)cn3n2)CC1.O=C(O)C(F)(F)F | -11.72% |
| CCS(=O)(=O)N1C[C@H]2CC[C@@]3(N=C(C)N(CC(C)C)C3=O)[C@H]2C1 | 17.11% |
| Cc1cc(C(=O)N2Cc3ccccc3OC3(CCOCC3)C2)nc(N)n1 | -4.105% |
| CCc1nccn1CC(=O)Nc1cccc(C(=O)N(C)C)c1 | 117.3% |

| SMILES | Percent Effect |
| --- | --- |
| Cc1ccc(N(C)CC(O)COCc2ccccc2)c(C)c1 (configuration not stated) | -35.03% |
| CC(=O)N1N=C(Cc2ccccc2)OC1C(=O)NCC(=O)OC(C)(C)C (configuration not stated) | 112% |
| CSCCc1nc(C(C)C)nn1-c1ccncc1C | -5.681% |
| c1ccc(Cn2cc(CNc3ncnc4c3CCNCC4)cn2)cc1 | 100.8% |
| CSc1ncc(C(=O)N2CCN(c3ccccc3C)CC2C)cn1 (configuration not stated) | -7.257% |
| Cc1ccc(-c2cc(C(=O)N(C)Cc3noc4c3CCCC4)[nH]n2)o1 | 119% |
| CN1Cc2cc(F)ccc2N(CC(O)C(F)(F)F)CCC1=O (configuration not stated) | 104.4% |
| CCS(=O)(=O)N1CCC2(CN(c3cc(OC)ncn3)C2)C1 | -9.777% |
| COc1ccccc1OCC(=O)n1nc(C)c(C)c1C | -12.46% |
| CCOC(=O)CNC(=O)N1CCc2onc(-c3ccc(Cl)cc3)c2C1 | -4.75% |
| CCN1CC(CN(C)Cc2nc(-c3ccc(C)o3)oc2C)CC1=O (configuration not stated) | 106.5% |
| O=C(Nc1ccc(-c2csnn2)cc1)N1CC[C@H](O)C1 | -5.302% |
| CC(C)C[C@H](NC(=O)CNC(=O)OC(C)(C)C)C(=O)OC(C)(C)C | 3.003% |
| O=C(NCC1CCOCC1)[C@H]1C[C@@H]2CCN(Cc3ccccc3)C[C@H]2O1.O=C(O)C(F)(F)F | 108.7% |
| CCCc1n[nH]c(C2CN(C(=O)c3cc(F)ccc3OC)CCO2)n1 (configuration not stated) | -4.099% |
| CC1CCN(S(=O)(=O)c2cccn(CC(=O)NC(C)(C)C)c2=O)CC1 | -3.132% |
| Nc1nccc(N2CCNC(C(=O)NCc3ccccn3)C2)n1 (configuration not stated) | -0.8592% |
| CCc1ncncc1C(=O)N1CCCN(Cc2ccc(C)cc2)CC1 | -0.6521% |
| c1ccc(-c2noc(C3CCN(CCn4cccn4)CC3)n2)cc1 | 4.986% |
| Nc1nccnc1C(=O)N1CCN(CCOc2ccccc2)CC1 | -15.87% |
| CCC(CC(=O)NS(=O)(=O)C(C)C)c1ccccc1 (configuration not stated) | 10.71% |
| O=C(NC1CC1)c1ccnc(N2CCOC(c3ccc(Cl)c(Cl)c3)C2)c1 (configuration not stated) | -23.24% |

| SMILES | Percent Effect |
| --- | --- |
| CCc1nc(CN2CCCC(NCc3cnn(C(C)(C)C)c3)C2)no1 (configuration not stated) | -2.673% |
| Cc1cn[nH]c1C1COCCN1Cc1cscn1 (configuration not stated) | 126.8% |
| N#Cc1ccnc(N2CCN(CC(O)c3cc(F)ccc3F)CC2)c1 (configuration not stated) | -0.2819% |
| Cc1ncncc1C(=O)N1CCCC(Cc2nccs2)C1 (configuration not stated) | 112.8% |
| CCOc1ccc(Cl)c(C(=O)N2CCN(CC(O)CC)CC2)n1 (configuration not stated) | 92.51% |
| OC(COc1ccccc1)CN1CCC(c2ccn[nH]2)CC1 (configuration not stated) | 2.003% |
| NC(=O)NCC1CCCCN1C(=O)c1cccc(Cl)c1 (configuration not stated) | 109.7% |
| Nc1nc(CCCNC(=O)C2CCCN(Cc3ccco3)C2)cs1 (configuration not stated) | 11.5% |
| Cc1cnc(CN2CCCC(c3cc(C(F)(F)F)[nH]n3)C2)cn1 (configuration not stated) | -5.55% |
| Cn1cccc1C(=O)N1CCCC2(CCCN2Cc2cccnc2)C1 (configuration not stated) | 0.2442% |
| NC(=O)NC1CCN(Cc2ccc(Br)c(F)c2)CC1 | -13.64% |
| Cc1nc(C2CCNCC2)cc(N(C)CCc2cn[nH]c2)n1 | -7.954% |
| CSc1ccc(C(=O)N2CC(=O)N(CC(C)(C)C)CC(O)C2)cc1 (configuration not stated) | 76.9% |
| CCc1noc(C2CCN(C(=O)CCn3nc(C)cc3C)CC2)n1 | 2.839% |
| CCCC1(CO)CCCN(C(=O)CNC(C)=O)C1 (configuration not stated) | 72.22% |
| N#Cc1ccc(S(=O)(=O)N2CC(CC(=O)O)c3ccccc32)cc1 (configuration not stated) | -12.53% |
| Cc1nc(C2CCCN(C(=O)c3ccc(S(C)(=O)=O)cc3)C2)no1 (configuration not stated) | 120.9% |
| CCc1cnc(N2C[C@H]3C[C@H](C(=O)NCC(C)C)[C@@H](C2)O3)nc1 | -2.395% |
| O=C1CCCCN1CC(=O)N1CCCC(c2ccccc2)C1 (configuration not stated) | -3.382% |
| CC(NC(=O)Nc1cc(F)cc(F)c1)c1nc[nH]n1 (configuration not stated) | -15.42% |
| Cc1cccn2c(CNC(C)CO)cnc12 (configuration not stated) | 5.706% |
| Cc1cc(C)n(C2CN(CC(O)Cn3cccn3)C2)n1 (configuration not stated) | -3.488% |

| SMILES | Percent Effect |
| --- | --- |
| Cc1nc(N)ncc1C(=O)N1CCCC(CCc2ccc(F)cc2)C1 (configuration not stated) | 102.6% |
| Cc1nn2c(N3CCS(=O)(=O)CC3)cc(-c3ccccc3)nc2c1C | -7.306% |
| CCc1nc(C)c(-c2nccn2CC2CCCCO2)[nH]1 (configuration not stated) | -5.573% |
| Cc1noc(C(C)Nc2ccc3oc(C(C)C)nc3c2)n1 (configuration not stated) | 8.094% |
| O=C(NC1CCN(c2cccc(C(F)(F)F)n2)CC1)C1CC1 | -2.588% |
| CCOc1ccc(Cl)cc1CCNC(=O)N1CCCC(CO)C1 (configuration not stated) | 2.242% |
| CC(=O)N1CCN(CC(C)(O)c2cccc(C(F)(F)F)c2)CC1 (configuration not stated) | 108.1% |
| Cc1cnc(CNC(=O)NCCOc2ncccc2Cl)s1 | 0.4061% |
| Cc1nc(CN(CCc2ccccc2)C2CCN(C)CC2)no1 | -15.44% |
| COCC(=O)N1CC[C@H]2OCC[C@@]2(c2nc(C)no2)C1 | 6.759% |
| CN1CC(=O)N(c2ccccc2)CC12CCN(Cc1cccnc1)C2.O=C(O)C(F)(F)F.O=C(O)C(F)(F)F.O=C(O)C(F)(F)F (configuration not stated) | -4.544% |
| OC1CCN(c2ccccc2NCc2nc(-c3ccoc3)no2)CC1 | 5.706% |
| CC(C)c1noc(C(C)N2CCN(CCc3ccncc3)CC2)n1 (configuration not stated) | -3.07% |
| O=C(Cn1ncc(N2CCNCC2)cc1=O)NCCc1ccc(F)cc1 | -10.43% |
| CC(C)n1ncc2c1NC(=O)C(C#N)C21CCCC1 (configuration not stated) | 15.91% |
| CC1CN(c2cc(CNCc3cccc4c3OCCO4)ccn2)CCO1 (configuration not stated) | -31.92% |
| CCN(Cc1nonc1C)C(=O)c1ccc(Br)o1 | 1.066% |
| Cc1nn(C)c2nc3c(c(C(=O)/N=c4\[nH]nc(C(C)C)s4)c12)CCC3 | 112.1% |
| O=C(N[C@@H]1CCNC[C@H]1O)c1ccccc1OC(F)(F)C(F)F | -13.38% |
| COc1ccc(CN2C[C@H]3CN(Cc4ccncc4)C(=O)[C@H]3C2)cc1.O=C(O)C(F)(F)F.O=C(O)C(F)(F)F | -3.011% |
| COCC(C)(O)CNC(=O)COc1ccccc1OC (configuration not stated) | 1.741% |
